{"source": "PubChem BioAssay (NCATS)", "note": "Results filed as inconclusive are left out. Entries that show only a call come without a potency. Active and inactive are the calls of the source. Calls follow the shape of the dose curve; as a rule, active = well fitted cell-killing curve with a large enough effect; inconclusive = small, poorly fitted or top-dose-only effect; inactive = no such curve, though single readings can be large or run the other way.", "data": [{"experiment": "qHTS of pediatric cancer cell lines to identify multiple opportunities for drug repurposing: Primary screen for Rh30 cells (AID 1347107); also: nearly all actives have a fitted effect of over 75% in size", "details": "Rh30 rhabdomyosarcoma viability, CellTiter-Glo luminescence, 48 h; series mostly up to 46 µM", "text": "Drug repurposing or repositioning has been offered as a strategy for drug development in oncology programs. This approach has special potential for childhood cancers and other rare or orphan diseases, where the expected return on new drug development has been a disincentive to pharmaceuticals.\nIn this project we exploit the poly-pharmacology of drugs to discover new indications via phenotypic screening of a panel of 19 well-characterized cell lines derived from solid tumors seen in children and adolescents. The goal is to identify approved drugs with previously unrecognized anticancer properties that has the potential to reveal new mechanisms and biological processes involved in carcinogenesis or drug resistance. We employed a titration-based paradigm (quantitative high-throughput screening or qHTS), where all compounds were tested at multiple concentrations for their effect on cell viability. Concentration-response curves (CRCs) were derived directly from the primary screen, and both potency and efficacy values were used to identify compounds with robust bioactivity profiles. We screened the NIH Chemical Genomics Center (NCGC) Pharmaceutical Collection (NPC) and Mechanism Interrogation Plate (MIPE) small molecule collections of approved and investigational compounds against these cell lines; and measured metabolically active cells after 48 hours of compound treatment as a proxy for cell viability.\nAssay Submitter: Nathalia J. Martinez, National Center for Advancing Translational Sciences, National Institutes of Health, Rockville, MD, USA; email: natalia.martinez@nih.gov\n[1] Shen, M et al. Quantitative high-throughput phenotypic screening of pediatric cancer cell lines identifies multiple opportunities for drug repurposing. Oncotarget 2017 Dec 19;9(4):4758-4772. PMID 29435139.\nThe cells were obtained from University of North Carolina (UNC), Pediatric Preclinical Testing Program (PPT), and Coriell Institute (CI).\nqHTS cell viability assay:\nCells were assayed in growth media at a density of 500-1,000 cells/well. Five microliters of cells were dispensed into 1,536-well, white, solid-bottom, TC-treated plates (Greiner Bio One) using a multidrop dispenser and incubated at 37 degrees C, 5% CO2, under a humidified atmosphere for 5 hours. Twenty-three nanoliters of compounds and controls (neutral control DMSO or positive control bortezomib at final concentration of 2.3 µM) were subsequently transferred by Kalypsys pintool. For primary screens, the MIPE collection was tested at 11-point dilutions (final concentrations range from 0.78 nM to 46 µM) and the NPC collection at 8-point dilutions (final concentrations range from 0.59 nM to 46 µM). Compounds tested in follow-up screens were assayed at 11-point dilutions. Cells were incubated for 48 hours, followed by addition of 3 µL of CellTiter-Glo (Promega). After a 15 min incubation at room temperature, samples were analyzed for luminescence intensity using a ViewLux High-throughput CCD imager equipped with clear filters.", "values": [{"compound": "COc1cc2c(cc1OC)-c1cc(=Nc3c(C)cc(C)cc3C)n(C)c(=O)n1CC2", "Potency": "inactive"}, {"compound": "c1cc(CN2CCCCC2)cc(OCCCNc2nc3ccccc3s2)c1", "Potency": "inactive"}, {"compound": "Cc1nc2sccn2c(=O)c1CCN1CCC(=C(c2ccc(F)cc2)c2ccc(F)cc2)CC1", "Potency": "inactive"}, {"compound": "C[N+](C)(C)CCCCCCCCCC[N+](C)(C)C", "Potency": "inactive"}, {"compound": "COc1ccc(CCN(C)CCCC(C#N)(c2cc(OC)c(OC)c(OC)c2)C(C)C)cc1OC", "note": "(stereo not given)", "Potency": "inactive"}, {"compound": "CN(C(=O)CCCOc1ccc2[nH]c(=O)ccc2c1)C1CCCCC1", "Potency": "inactive"}, {"compound": "NS(=O)(=O)c1cc2c(cc1Cl)NC(C1CC3C=CC1C3)NS2(=O)=O", "note": "(stereo not given)", "Potency": "inactive"}, {"compound": "COc1ccc(CN(CCN(C)C)c2ccccn2)cc1", "Potency": "inactive"}, {"compound": "NC(=O)c1ncn([C@@H]2O[C@H](CO)[C@@H](O)[C@H]2O)c1O", "Potency": "inactive"}, {"compound": "O=c1[nH]c(=O)n([C@H]2C[C@H](O)[C@@H](CO)O2)cc1Br", "Potency": "inactive"}, {"compound": "CN(C)C(=O)Oc1ccc[n+](C)c1", "Potency": "inactive"}, {"compound": "c1cnc(N2CCN(Cc3ccc4c(c3)OCO4)CC2)nc1", "Potency": "inactive"}, {"compound": "O=C(O)CP(=O)(O)O", "Potency": "inactive"}, {"compound": "Nc1c2c(nc3ccccc13)CCCC2O", "note": "(stereo not given)", "Potency": "inactive"}, {"compound": "NC(=O)N1c2ccccc2C=Cc2ccccc21", "Potency": "inactive"}, {"compound": "OCCN1CCN(CC/C=C2/c3ccccc3Sc3ccc(C(F)(F)F)cc32)CC1", "Potency": "inactive"}, {"compound": "Cc1cccc(C)c1NC(=O)C(C)N", "note": "(stereo not given)", "Potency": "inactive"}, {"compound": "CCOC(=O)C1=C(C)NC(C)=C(C(=O)OC)C1c1cccc(Cl)c1Cl", "note": "(stereo not given)", "Potency": "inactive"}, {"compound": "CC[N+](C)(C)c1cccc(O)c1", "Potency": "inactive"}, {"compound": "NC(=O)c1cn(Cc2c(F)cccc2F)nn1", "Potency": "inactive"}, {"compound": "CCN(CC)CCNC(=O)c1cc(S(C)(=O)=O)ccc1OC", "Potency": "inactive"}, {"compound": "Cc1nc2ccccn2c(=O)c1CCN1CCC(C(=O)c2ccc(F)cc2)CC1", "Potency": "inactive"}, {"compound": "CN(C)CCCN1c2ccccc2Sc2ccccc21", "Potency": "inactive"}, {"compound": "C[C@]12CCC(=O)C=C1CC[C@@H]1[C@@H]2C(=O)C[C@@]2(C)[C@H]1CC[C@]2(O)C(=O)CO", "Potency": "inactive"}, {"compound": "CC(C)NCC(O)c1cc(O)cc(O)c1", "note": "(stereo not given)", "Potency": "inactive"}, {"compound": "COC(=O)[C@H]1[C@H]2C[C@@H]3c4[nH]c5cc(OC)ccc5c4CCN3C[C@H]2C[C@@H](OC(=O)c2cc(OC)c(OC)c(OC)c2)[C@@H]1OC", "Potency": "inactive"}, {"compound": "C=CCc1ccccc1OCC(O)CNC(C)C", "note": "(stereo not given)", "Potency": "inactive"}, {"compound": "CNCCC(Oc1ccccc1OC)c1ccccc1", "note": "(stereo not given)", "Potency": "inactive"}, {"compound": "CCC(=O)c1ccc2c(c1)N(CCCN(C)C)c1ccccc1S2", "Potency": "inactive"}, {"compound": "C[C@]12CCC(=O)C=C1CC[C@@H]1[C@@H]2CC[C@@]2(C)[C@H]1CC[C@]2(O)C(=O)CO", "Potency": "inactive"}, {"compound": "CCCCCN(CCCCC)C(=O)C(CCC(=O)O)NC(=O)c1ccc(Cl)c(Cl)c1", "note": "(stereo not given)", "Potency": "inactive"}, {"compound": "CNCCCN1c2ccccc2CCc2ccccc21", "Potency": "inactive"}, {"compound": "CN(C)CCCN1c2ccccc2Sc2ccc(C(F)(F)F)cc21", "Potency": "inactive"}, {"compound": "CC(C(=O)O)c1ccc(CC2CCCC2=O)cc1", "note": "(stereo not given)", "Potency": "inactive"}, {"compound": "CN(C)C(=O)Oc1cccc([N+](C)(C)C)c1", "Potency": "inactive"}, {"compound": "CC(C)(Oc1ccc(CCNC(=O)c2ccc(Cl)cc2)cc1)C(=O)O", "Potency": "inactive"}, {"compound": "CCCCCCCC/C=C\\CCCCCCCC(=O)NCc1ccc(O)c(OC)c1", "Potency": "inactive"}, {"compound": "CC1=C(C)C(=O)C(CCCCC#CCCCC#CCO)=C(C)C1=O", "Potency": "inactive"}, {"compound": "C[C@H](CS)C(=O)N1CCC[C@H]1C(=O)O", "Potency": "inactive"}, {"compound": "CN(C)CCOC(=O)COc1ccc(Cl)cc1", "Potency": "inactive"}]}]}
